# Measurements taken from PubChem BioAssay AID1634 (National Center for Advancing Translational Sciences (NCATS), 2009).
# The campaign covered roughly 260,000 compounds. About 150 (0.058%) were called active. Calls follow the shape of the dose curve; as a rule, active = well fitted inhibition curve with a large enough effect; inconclusive = small, poorly fitted or top-dose-only effect; inactive = no such curve, though single readings can be large or run the other way. The entries come from a sample that favours actives as a whole.
# Molecular target: Pyruvate kinase PKM (Homo sapiens) (UniProt P14618)
# Assay: qHTS Assay for Inhibitors of Human Muscle isoform 2 Pyruvate Kinase; also: nearly all actives have a fitted effect of over 60% in size;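 as to activity change, negative = inhibition: plate controls were uninhibited enzyme wells for no effect and no-enzyme wells for full effect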
# Settings: purified PKM2, ATP generation, Kinase-Glo luminescence; series mostly up to 57.5 µM; activity change, negative = inhibition: at the top concentration
# Protocol: NIH Chemical Genomics Center [NCGC] Matthew G. Vander Heiden, M.D., Ph.D. [Harvard Medical School, 77 Avenue Louis Pasteur, Boston, MA 02115] […] ATP generation was detected in a coupled reaction by luciferase-mediated luminescence, an ATP-dependent process. […] The enzyme was assayed at an intermediate level of activity to screen for both inhibitors and activators.
# NCGC Assay Protocol Summary: Three uL of substrate mix (at r.t.) in assay buffer (50 mM Imidazole pH7.2, 50 mM KCl, 7 mM MgCl2, 0.01% Tween 20, 0.05% BSA) was dispensed into white solid bottom 1,536 well microtiter plates so that the final concentrations of substrates in the assay were 0.1 mM ADP and 0.5 mM PEP. 23 nL of compound were delivered by a pin tool and 1 uL of enzyme mix in assay buffer (4 degree Celsius) was added. Plates were incubated at room temperature for 1 hour. Two uL of detection mix (Kinase-Glo, Promega; at 4 degree Celsius protected from light) was added and luminescence read by a ViewLux (Perkin Elmer) at 5 second exposure/plate. Data were normalized to the uninhibited and AC100 inhibition (no enzyme). To monitor activation, the first column contained a titration of the activator, NCGC00031955-01 (16-point 1:2 dilutions in duplicate starting at 57 uM) and the first 16 rows of column 4 contained 57 uM of NCGC00031955-01.
# Potency is read from the fitted curve at half-maximal effect.
# Chain of Pyruvate kinase PKM (Homo sapiens) (P14618 whole entry, looked up, canonical isoform): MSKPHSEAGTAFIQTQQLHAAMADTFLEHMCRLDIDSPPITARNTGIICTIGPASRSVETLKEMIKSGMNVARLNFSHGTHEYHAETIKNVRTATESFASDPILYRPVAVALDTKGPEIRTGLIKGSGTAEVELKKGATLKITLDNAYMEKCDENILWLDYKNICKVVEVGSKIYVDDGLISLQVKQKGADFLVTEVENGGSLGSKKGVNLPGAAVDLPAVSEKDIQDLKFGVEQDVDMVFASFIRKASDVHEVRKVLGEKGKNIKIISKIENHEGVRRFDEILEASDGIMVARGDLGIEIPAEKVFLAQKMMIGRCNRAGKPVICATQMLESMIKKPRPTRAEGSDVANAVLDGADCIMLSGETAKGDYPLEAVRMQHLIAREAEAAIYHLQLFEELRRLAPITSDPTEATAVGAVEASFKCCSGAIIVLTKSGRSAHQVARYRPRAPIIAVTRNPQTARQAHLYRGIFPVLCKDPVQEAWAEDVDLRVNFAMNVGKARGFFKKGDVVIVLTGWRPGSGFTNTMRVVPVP
Structure (SMILES),"activity change, negative = inhibition",Potency
O=S(=O)(c1ccc(F)cc1)N1CCN(C(=S)NCc2ccco2)CC1,38.3% (inactive),–
CSc1nc2ccc(S(=O)(=O)N3CCc4ccccc43)cc2s1,68.6% (inactive),–
COC(=O)c1cc2c(N)c(C(=O)c3ccc(Cl)cc3)sc2nc1C(OC)OC,-1.08% (inactive),–
CC(C)(C)C(=O)OCc1nc(-c2ccc(O)c(O)c2)cs1,34.7% (inactive),–
CC(C)Nc1ncnc2c1nnn2Cc1ccccc1,51.7% (inactive),–
COc1cc2c(cc1O)[C@H](Cc1ccc(Oc3cc(C[C@@H]4NCCc5cc(OC)c(O)cc54)ccc3O)cc1)NCC2,46.7% (inactive),–
COC(=O)c1[nH]c2ccccc2c1NC(=O)CN1CCCc2ccccc21,103% (inactive),–
NC(=O)COC(=O)/C=C/c1ccc2ccccc2n1,57.7% (inactive),–
Cn1c(SCC(=O)N/N=C/c2ccc(O)c(O)c2)nc2ccccc21,61.5% (inactive),–
O=C(Oc1ccc(-c2nc(-c3ccccn3)no2)cc1)c1ccccc1,–,14.1 µM (active)
Cc1ccc(OS(=O)Nc2cccc3nccnc23)cc1 (stereo not given),34.3% (inactive),–
CCCc1nc(N2CCN(C)CC2)c2sc(=S)n(-c3ccccc3)c2n1,39.2% (inactive),–
Cc1ccnc(NC(=O)c2ccoc2C)c1,–,14.1 µM (active)
C=C(C)C(=O)O[C@H]1C/C(C)=C\C(=O)/C=C(\C)[C@H](O)[C@@H]2OC(=O)C(=C)[C@@H]21,45.7% (inactive),–
O=S(=O)(Nc1nccs1)c1ccc2c(c1)OCCO2,44.3% (inactive),–
O=C(CSc1nnc(-c2ccc(NS(=O)(=O)c3ccccc3)cc2)o1)NCC1CCCO1 (stereo not given),41.2% (inactive),–
O=C(Cn1c(COc2ccccc2)nc2ccccc21)Nc1cc(Cl)c(Cl)cc1Cl,4.1% (inactive),–
N#Cc1nc(Cc2ccccc2)oc1NCCc1ccccc1,30.3% (inactive),–
Cn1c2ccccc2c(=O)c2c(=O)n(Cc3ccco3)c(COc3ccccc3)nc21,40.6% (inactive),–
COc1ccc(C2CC(c3ccc([N+](=O)[O-])cc3)=NN2C(C)=O)cc1 (stereo not given),74.6% (inactive),–
O=C(COc1cc(Cl)c(Cl)cc1Cl)NCCc1ccccn1,41.2% (inactive),–
O=C(NCc1ccco1)c1cccn2c(=O)c3c4c(sc3nc12)CCCC4,112% (inactive),–
CN(C)S(=O)(=O)c1ccc(NC(=O)COC(=O)c2n[nH]c3ccccc23)cc1,38.3% (inactive),–
Cc1noc(C)c1C(=O)OCC(=O)N1CCN(S(=O)(=O)c2ccc3ccccc3c2)CC1,50.8% (inactive),–
CN(C)/C=C1\C=C(c2ccccc2)OC1=O,30.6% (inactive),–
O=C(CCC(=O)N1CCN(S(=O)(=O)c2ccccc2)CC1)NC1CCCc2ccccc21 (stereo not given),32.8% (inactive),–
Cc1cc(C)n(CCC(=O)N2CCN(S(=O)(=O)c3ccc(C)c(C)c3)CC2)n1,37.7% (inactive),–
CN(C)c1ccc(C=C2C(=O)OC3(CCCC3)OC2=O)cc1,73.8% (inactive),–
O=S(=O)(c1ccc2ccccc2c1)N1CCN(S(=O)(=O)N2CCOCC2)CC1,35.8% (inactive),–
Cc1ccc(S(=O)(=O)c2c(N)n(C)c3nc4ccccc4nc23)cc1,62.8% (inactive),–
